Among all 5,500 compounds or so, about 2,000 (36%) were called active. About 18% were inconclusive and are not listed. No stated cut-off is given here; in the data, active means normalized growth mostly below about 0.91 (no sharp cut-off); inconclusive means no clear call, values can overlap the other calls; inactive means mostly above about 0.92. Some of the results follow.
Test: chemical genetic growth profiling, strain panel (AID 1159580);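 further: tested at 20 µM; growth read once vehicle control cultures reached saturation at 30 °C; 1 = growth at the plate median or of vehicle wells; lower values mean less growth of the strain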
Details: growth OD

Measured: normalized growth

S=C=NCc1ccccc1
inactive: S. cerevisiae deletion strains, locus YOL012C, strain htz1 0.273
active: S. cerevisiae deletion strains, locus YJR075W, strain HOC1, hits give low values 0.0711 | S. cerevisiae deletion strains, locus YKL009W, strain mrt4, hits give low values 0.0801 | S. cerevisiae deletion strains, locus YKL068W, hits give low values 0.107 | S. cerevisiae deletion strains, locus YKL085W, strain MDH1 (second series), hits give low values 0.0485 | S. cerevisiae deletion strains, locus YKL085W, strain MDH1, hits give low values 0.0485 | S. cerevisiae deletion strains, locus YKL160W, strain elf1, hits give low values 0.0853 | S. cerevisiae deletion strains, locus YKL190W, strain CNB1, hits give low values 0.0505 | S. cerevisiae deletion strains, locus YKR001C, strain vps1, hits give low values 0.0646 | S. cerevisiae deletion strains, locus YKR026C, strain gcn3, hits give low values 0.0866 | S. cerevisiae deletion strains, locus YKR091W, strain srl3, hits give low values 0.0761 | S. cerevisiae deletion strains, locus YLL001W, strain dnm1, hits give low values 0.133 | S. cerevisiae deletion strains, locus YLL026W, hits give low values 0.0653 | S. cerevisiae deletion strains, locus YLL041C, strain sdh2, hits give low values 0.0963 | S. cerevisiae deletion strains, locus YLR027C, strain aat2, hits give low values 0.0701 | S. cerevisiae deletion strains, locus YLR039C, strain RIC1, hits give low values 0.095 | S. cerevisiae deletion strains, locus YLR058C, strain SHM2, hits give low values 0.0484 | S. cerevisiae deletion strains, locus YLR102C, strain apc9, hits give low values 0.0598 | S. cerevisiae deletion strains, locus YLR113W, strain HOG1, hits give low values 0.303 | S. cerevisiae deletion strains, locus YLR221C, strain rsa3, hits give low values 0.0763 | S. cerevisiae deletion strains, locus YLR258W, strain gsy2, hits give low values 0.0685 | S. cerevisiae deletion strains, locus YLR262C, strain YPT6 (second series), hits give low values 0.338 | S. cerevisiae deletion strains, locus YLR262C, strain YPT6, hits give low values 0.107 | S. cerevisiae deletion strains, locus YLR268W, strain sec22, hits give low values 0.0685 | S. cerevisiae deletion strains, locus YLR320W, strain mms22, hits give low values 0.126 | S. cerevisiae deletion strains, locus YLR330W, strain CHS5, hits give low values 0.0521 | S. cerevisiae deletion strains, locus YLR342W, strain FKS1 (second series), hits give low values 0.0771 | S. cerevisiae deletion strains, locus YLR342W, strain FKS1, hits give low values 0.129 | S. cerevisiae deletion strains, locus YLR357W, strain rsc2, hits give low values 0.208 | S. cerevisiae deletion strains, locus YLR370C, strain arc18, hits give low values 0.2 | S. cerevisiae deletion strains, locus YLR371W, strain rom2, hits give low values 0.0645 | S. cerevisiae deletion strains, locus YLR384C, strain iki3, hits give low values 0.101 | S. cerevisiae deletion strains, locus YLR418C, strain cdc73, hits give low values 0.105 | S. cerevisiae deletion strains, locus YML016C, strain PPZ1, hits give low values 0.0508 | S. cerevisiae deletion strains, locus YML032C, strain rad52, hits give low values 0.068 | S. cerevisiae deletion strains, locus YML120C, strain ndi1, hits give low values 0.0743 | S. cerevisiae deletion strains, locus YML124C, strain tub3, hits give low values 0.0581 | S. cerevisiae deletion strains, locus YMR058W, strain fet3, hits give low values 0.102 | S. cerevisiae deletion strains, locus YMR078C, strain ctf18, hits give low values 0.0763 | S. cerevisiae deletion strains, locus YMR125W, strain sto1, hits give low values 0.118 | S. cerevisiae deletion strains, locus YMR129W, hits give low values 0.115 | S. cerevisiae deletion strains, locus YMR205C, strain PFK2, hits give low values 0.175 | S. cerevisiae deletion strains, locus YMR223W, strain ubp8, hits give low values 0.0652 | S. cerevisiae deletion strains, locus YMR231W, strain pep5, hits give low values 0.159 | S. cerevisiae deletion strains, locus YMR263W, strain SAP30, hits give low values 0.0638 | S. cerevisiae deletion strains, locus YMR307W, strain GAS1, hits give low values 0.128 | S. cerevisiae deletion strains, locus YNL067W, strain RPL9B, hits give low values 0.0559 | S. cerevisiae deletion strains, locus YNL071W, strain lat1, hits give low values 0.0773 | S. cerevisiae deletion strains, locus YNL128W, strain TEP1, hits give low values 0.061 | S. cerevisiae deletion strains, locus YNL153C, strain GIM3, hits give low values 0.0485 | S. cerevisiae deletion strains, locus YNL183C, strain NPR1, hits give low values 0.784 | S. cerevisiae deletion strains, locus YNL209W, strain ssb2, hits give low values 0.172 | S. cerevisiae deletion strains, locus YNL233W, strain BNI4, hits give low values 0.054 | S. cerevisiae deletion strains, locus YNL248C, strain rpa49, hits give low values 0.0817 | S. cerevisiae deletion strains, locus YNL250W, strain rad50, hits give low values 0.0774 | S. cerevisiae deletion strains, locus YNL271C, strain bni1, hits give low values 0.0636 | S. cerevisiae deletion strains, locus YNL298W, strain CLA4, hits give low values 0.0658 | S. cerevisiae deletion strains, locus YNL307C, strain MCK1, hits give low values 0.109 | S. cerevisiae deletion strains, locus YNL322C, strain KRE1 (second series), hits give low values 0.0969 | S. cerevisiae deletion strains, locus YNL322C, strain KRE1, hits give low values 0.0496 | S. cerevisiae deletion strains, locus YNR049C, strain mso1, hits give low values 0.0995 | S. cerevisiae deletion strains, locus YNR052C, strain pop2, hits give low values 0.0721 | S. cerevisiae deletion strains, locus YOL006C, strain TOP1, hits give low values 0.101 | S. cerevisiae deletion strains, locus YOL147C, strain pex11, hits give low values 0.0554 | S. cerevisiae deletion strains, locus YOR001W, strain rrp6, hits give low values 0.0775 | S. cerevisiae deletion strains, locus YOR061W, strain CKA2, hits give low values 0.0465 | S. cerevisiae deletion strains, locus YOR069W, strain VPS5, hits give low values 0.048 | S. cerevisiae deletion strains, locus YOR070C, strain gyp1, hits give low values 0.106 | S. cerevisiae deletion strains, locus YOR080W, strain dia2, hits give low values 0.169 | S. cerevisiae deletion strains, locus YOR083W, strain WHI5, hits give low values 0.0989 | S. cerevisiae deletion strains, locus YOR106W, strain vam3, hits give low values 0.115 | S. cerevisiae deletion strains, locus YOR136W, strain idh2, hits give low values 0.0696 | S. cerevisiae deletion strains, locus YOR144C, strain elg1, hits give low values 0.0548 | S. cerevisiae deletion strains, locus YOR184W, strain ser1, hits give low values 0.0749 | S. cerevisiae deletion strains, locus YOR231W, strain MKK1, hits give low values 0.183 | S. cerevisiae deletion strains, locus YOR265W, strain rbl2, hits give low values 0.081 | S. cerevisiae deletion strains, locus YOR270C, strain vph1, hits give low values 0.135 | S. cerevisiae deletion strains, locus YOR290C, strain snf2, hits give low values 0.0951 | S. cerevisiae deletion strains, locus YOR316C, strain cot1, hits give low values 0.0582 | S. cerevisiae deletion strains, locus YPL051W, strain arl3, hits give low values 0.0938 | S. cerevisiae deletion strains, locus YPL055C, strain LGE1, hits give low values 0.0848 | S. cerevisiae deletion strains, locus YPL078C, strain atp4, hits give low values 0.0881 | S. cerevisiae deletion strains, locus YPL106C, strain sse1, hits give low values 0.222 | S. cerevisiae deletion strains, locus YPL240C, strain hsp82, hits give low values 0.0863 | S. cerevisiae deletion strains, locus YPL241C, strain CIN2, hits give low values 0.0506 | S. cerevisiae deletion strains, locus YPL256C, strain CLN2, hits give low values 0.219 | S. cerevisiae deletion strains, locus YPR119W, strain clb2, hits give low values 0.0611 | S. cerevisiae deletion strains, locus YPR141C, strain kar3, hits give low values 0.0705 | S. cerevisiae deletion strains, locus YPR163C, strain tif3, hits give low values 0.07 | S. cerevisiae deletion strains, locus YPR167C, strain met16, hits give low values 0.0606 | S. cerevisiae deletion strains, strain wtn01, hits give low values 0.0609 | S. cerevisiae strains, strain wild type, hits give low values 0.0473
